Results as given in PubChem BioAssay (EPA / NIEHS).
Active and inactive are the calls of the source. Rule for the calls: active = hit-call score of the fitted dose curve at least 0.9, where 1 is the maximum; inconclusive = response in the unintended direction; inactive = score below 0.9.

assay: LTEA_HepaRG_LDH_cytotoxicity: Cytotoxicity Assessment in the Life Technologies and Expression Analysis (LTEA) Assay (AID 2283563)
Protocol: LTEA_HepaRG is a cell based, multiplexed-readout assay that uses HepaRG, a human liver cell line, with measurements taken at 48 hours after chemical dosing on a 96-well plate.LTEA_HepaRG_LDH_cytotoxicity is one of 102 assay component(s) measured in the LTEA HepaRG cell culture assay. It is a marker of cell viability / cytotoxicity.Data from the assay component LTEA_HepaRG_LDH_cytotoxicity was analyzed into 1 endpoint. This assay endpoint, LTEA_HepaRG_LDH_cytotoxicity, was analyzed in the positive fitting direction relative to DMSO as the negative control and baseline of activity. Using a type of inducible reporter, measures of mRNA induction for loss-of-signal activity can be used to understand cell death. To generalize the intended target to other relatable targets, this assay endpoint is annotated to the cell cycle intended target family, where the subfamily is proliferation.
A total of 1060 chemcials from the ToxCast library were tested in eight-point concentration-response experiments. Cell culture and cytotoxicity assays were conducted at Thermo Fisher Scientific's Custom Services facility (Madison, WI). A single lot of human HepaRG cells (Thermo Fisher Scientific, Frederick, MD) was used for the cell culture experiments. 96-well format collagen type I coated plates of human HepaRG cells were prepared using established methods. Briefly, cryopreserved HepaRG cells were thawed, plated at a density of approximately 100,000 cells/well in HepaRG Thaw, Plate, and General Purpose media (HPRG770, Thermo Fisher Scientific), and incubated for 48 hours. 0.5% DMSO was selected as vehicle control to balance the requisite need of DMSO in HepaRG cultures to maintain differentiation (for example, baseline metabolism, proportions of hepatocytes vs. cholangiocytes), while enabling further hepatic receptor pathway activation (for example, PXR and CAR) in response to chemical exposure. 48 hours after plating, the culture medium was replaced with HepaRG Serum-Free Incudtion Media. Cells were exposed to each test chemical in duplicate and maintained in CO2 incubators for another 48 hours. Chemical plates were thawed to room temperature and 200x concentrations of treatment groups were prepared. 8-point conentration-reponse curves were made with the highest exposure at 100 uM, followed by half-log dilutions, all in 0.5% DMSO. Each test plate contained variouse controls, induction positive controls (1mM phenobarbital), cytotoxicity positive controls ([…] aflatoxin B1), vehicle controls (0.5% DMSO), and total lysis controls (0.5% DMSO). Cell morphology images were taken using an Essen IncuCyte FLR automated microscope, with six 96-well plates imaged in about 24 minutes. Images were captured and exported and JPEG files. Spent culture media was transfered to black-well plates for the LDH assay, and remaining media was sorted at -80 C for later use. Cells were treated with RLT buffer and frozen until shipped for gene expression analysis. Total RNA was isolated from the cell suspension in 75 uL of Buffer RLT (Qiagen, Germantown, MD 20874) by Quintiles/Expression Analysis (Durham, NC) using a custom isolation procedure. Total RNA from each plate well was transferred to a preamplification plate. Fluidigm's 96.96 Dynamic ArrayTM (Fluidigm, Amsterdam, the Netherlands) technology was used for gene expression analyses by quantitative reverse transcription polymerase chain reaction (qRT-PCR, performed by Quintiles/Expression Analysis, Durham, NC)89. Standard TaqManTM Assays (Applied Biosystems/ThermoFisher Scientific, Foster City, CA) were used to assess the expression of 93 genes selected based on their selectivity and sensitivity to important hepatic receptors known to be modulated by environmental chemicals; importance in human hepatocyte functionality; and hepatotoxicity. […]

| SMILES | AC50 | outcome |
| --- | --- | --- |
| COC(=O)[C@H]1[C@H]2C[C@@H]3c4[nH]c5cc(OC)ccc5c4CCN3C[C@H]2C[C@@H](OC(=O)c2cc(OC)c(OC)c(OC)c2)[C@@H]1OC | 30.3 µM (active) | – |
| CC1=C(C)S(=O)(=O)CCS1(=O)=O | – | inactive |
| CC(=O)OCC(COC(C)=O)OC(C)=O | – | inactive |
| c1ccc2occc2c1 | – | inactive |
| O=C1OC(c2ccc(O)cc2)(c2ccc(O)cc2)c2ccccc21 | – | inactive |
| C#CC(O)C(CC)CCCC (stereo not given) | – | inactive |
| C/C=C/c1ccc(OC)cc1 | – | inactive |
| O=C(O)c1[nH]n(-c2ccc(S(=O)(=O)O)cc2)c(=O)c1N=Nc1ccc(S(=O)(=O)O)cc1 | – | inactive |
| OCC(O)CO | – | inactive |
| CCCCCCCC(=O)OC | – | inactive |
| NC=O | – | inactive |
| O=NO | – | inactive |
| CCCCCCC(C=O)=Cc1ccccc1 | – | inactive |
| COC(=O)CCC(=O)OC | – | inactive |
| Nc1nc(=S)c2[nH]cnc2[nH]1 | 32.9 µM (active) | – |
| CSc1ccc(Oc2ccc(S(N)(=O)=O)cc2CN(C)C)cc1C | 81.4 µM (active) | – |
| CC(C)(C)c1ccccc1 | – | inactive |
| CN(C)C(=O)NC1(c2ccccc2)CCN(CCC[C@]2(c3ccc(Cl)c(Cl)c3)CCCN(C(=O)c3ccccc3)C2)CC1 | 19.1 µM (active) | – |
| CN(C)C(=O)NC1(c2ccccc2)CCN(CC[C@@]2(c3ccc(F)c(F)c3)CN(C(=O)c3ccccc3)CCO2)CC1 | 73.5 µM (active) | – |
| CO[C@@H]1COCC[C@@H]1N[C@@H]1CC[C@@](C(=O)N2CCc3ncc(C(F)(F)F)cc3C2)(C(C)C)C1 | – | inactive |

| SMILES | AC50 | outcome |
| --- | --- | --- |
| CC(=O)O[C@]1(C(C)=O)CC[C@H]2[C@@H]3C=C(Cl)C4=CC(=O)[C@@H]5C[C@@H]5[C@]4(C)[C@H]3CC[C@@]21C | 53.7 µM (active) | – |
| CS(=O)(=O)c1ccc([C@@H](C[C@H]2CCC(=O)C2)C(=O)Nc2cnccn2)cc1Cl | – | inactive |
| CCCCCCCCCCCCCCOS(=O)(=O)O | – | inactive |
| O=C(NS(=O)(=O)/C=C/c1cccs1)c1ccc(F)cc1Br | – | inactive |
| Nc1nc(Cl)nc2c1ncn2[C@H]1C[C@H](O)[C@@H](CO)O1 | 8.62 µM (active) | – |
| CCOCCOCCO | – | inactive |
| CN(C)CCCN1c2ccccc2Sc2ccc(Cl)cc21 | 38.4 µM (active) | – |
| Cc1cn([C@H]2C=C[C@@H](CO)O2)c(=O)[nH]c1=O | – | inactive |
| CC(COCC(C)OC(=O)c1ccccc1)OC(=O)c1ccccc1 (stereo not given) | – | inactive |
| CC(C)COC(=O)CCCCC(=O)OCC(C)C | – | inactive |
| COc1ccc(C(=O)Nc2nc3ccccc3c(NCc3ccccc3)c2C#N)cc1 | – | inactive |
| CN(C)CCCN(C)CCCN(C)C | – | inactive |
| CCCCC(CC)COC(=O)CCCCCCCC(=O)OCC(CC)CCCC (stereo not given) | – | inactive |
| CC(=O)[C@@]1(O)CC[C@H]2[C@@H]3CCC4=CC(=O)CC[C@]4(C)[C@H]3CC[C@@]21C | – | inactive |
| CC(C)c1cccc(C(C)C)c1NC(=O)NS(=O)(=O)c1cc(C(C)(C)O)co1 | – | inactive |
| Cn1cnc2c1c(=O)[nH]c(=O)n2C | – | inactive |
| CC(C)c1cccc(C(C)C)c1 | – | inactive |
| CC(=O)CC(c1ccccc1)c1c(O)c2ccccc2oc1=O (stereo not given) | – | inactive |
| CCCCOC(=O)CCCCC(=O)OCCCC | – | inactive |
| CCc1cc(C2=C(C(=O)O)N(c3ccccc3C(F)(F)F)S(=O)(=O)c3ccccc32)cc2c1OCO2 | 74.1 µM (active) | – |
